Here are results for 8 molecules from PubChem BioAssay (NCI).

About 83,000 compounds went through this panel and 20% of them were active in at least one assay; those are over-represented in the sample as a whole.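 A percent growth of 40 corresponds to 60% growth inhibition; 0 means no net growth; -100 means all cells died. Active threshold: below 10.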 A number with no mark means an inactive call. Active and inactive are the calls of the source.

Common to all, as to experiment: NCI-60 one-dose screen, 48 h (100 = growth as untreated, 0 = no growth, -100 = all killed)
What all share (conditions): 10 µM unless noted

In experiment [1] the test system is NCI-H23 lung.
For experiment [2], the system named is NCI-H226 lung.
The subject of experiment [3] is NCI-H322M lung.
Experiment [4] has as its system HOP-62 NSCLC.
Experiment [5] relates to NCI-H460 lung.
Experiment [6] relates to NCI-H522 lung.
For experiment [7], the system named is A549/ATCC NSCLC.
The subject of experiment [8] is 786-0 renal.
Experiment [9] has as its system COLO 205 colon.
In experiment [10] the test system is DU-145 prostate.
Experiment [11] has as its system K-562 leukemia.
Experiment [12] deals with MALME-3M melanoma.
Experiment [13] has as its system MDA-MB-231 breast.
Experiment [14] concerns RXF 393 renal.
Experiment [15] relates to SF-268 CNS.
Experiment [16] concerns SF-295 CNS.
Experiment [17] relates to SF-539 CNS.
The test system of experiment [18] is UACC-257 melanoma.
In experiment [19] the test system is M14 melanoma.

Turning to `Nc1ncnc2c1N=C(c1ccc3c(c1)OCO3)CC(c1ccc(Cl)cc1)N2` (configuration not stated), the growth in experiment [1] was 81.8%; in experiment [2] it was 73.3%; in [3] it was 71.2%; in experiment [4], 44.1%; in [5], 83.3%; in experiment [6] it was 84.3%. Besides, the growth in experiment [7] is 79.6%; in experiment [8] it was 74.3%; in [9], 68.1%; in experiment [10] it was 92%; in experiment [11], 83.8%; in [12], 77.2%. For the same molecule, the growth was 72.3% in experiment [13]; 55.1% in [14]; 77.3% in [15]; 93.4% in [16]; 80.2% in experiment [17]; 96.2% in [18]. Besides, the growth in [19] is 96%.
Consider `CCCCCCCCCCCC1=NC(C)(C)CN1CC(C)O` (configuration not stated), for which the growth in [1] is 64.1%; in experiment [2], 92.8%; in experiment [3], 92.2%; in experiment [4], 60.2%; in experiment [5], 62.6%; in experiment [6], 57%. The growth is 85.4% in [7]; 69.1% in experiment [8]; -97.5% (active) in [9]; 80.1% in [10]; -44.6% (active) in experiment [11]; 79% in [12]. In addition, the growth in experiment [13] was 44%; in [14] it was 28.9%; in experiment [15], 60.1%; in [16], 93.3%; in experiment [17], 63.8%; in experiment [18] it was 59.5%. In addition, the growth in experiment [19] was -2.07% (active).
On to `Cc1ccccc1C1CC(=O)c2ccccc2C1C` (configuration not stated), for which the growth is 100% in [1]; 103% in [2]; 114% in experiment [3]; 104% in [4]; 108% in experiment [5]; 97.1% in [6]. The growth is 89.9% in [7]; 102% in [8]; 104% in [9]; 109% in [10]; 97.3% in [11]; 125% in [12]. In addition, the growth in experiment [13] was 105%; in experiment [14] it was 109%; in experiment [15] it was 101%; in experiment [16] it was 96.3%; in experiment [17], 93%; in [18], 103%. The growth in experiment [19] is 90.6%.
On to `O=C(NO)c1ccc(CNc2cccc3nc(C4CC4)n(-c4ccccc4)c(=O)c23)cc1`, for which the growth in experiment [1] was -48.4% (active); in experiment [2] it was 44.4%; in experiment [3], 37.7%; in [4], 21.5%; in experiment [5] it was 22.6%; in experiment [6], 19.2%. Further, the growth in experiment [7] was 15.3%; in experiment [8], 24.8%; in experiment [9], 8.11% (active); in [10], 3.14% (active); in experiment [11], 11.2%; in [12] it was 36.7%. For the same molecule, the growth in experiment [13] was 26.4%; in experiment [14], -18.7% (active); in experiment [15] it was 7.14% (active); in experiment [16], 12.9%; in [17], 9.38% (active); in experiment [18], 37.6%. Besides, the growth in experiment [19] is 18.4%.
As to `Oc1ccccc1-c1nnc(COc2ccc(Cl)cc2Cl)o1`, the growth in [1] is 57%; in experiment [2], 66.2%; in [3] it was 52.6%; in experiment [4], 40.6%; in [5], 28.3%; in [6], 1.97% (active). Besides, the growth in experiment [7] is 54.5%; in [8] it was 44.7%; in experiment [9] it was 67%; in [10], 48.1%; in [11], 44.5%; in experiment [12], 68.3%. The growth was 48.2% in experiment [13]; 63.5% in experiment [14]; 8.59% (active) in [15]; 47.4% in [16]; 52.1% in [17]; 58.9% in experiment [18]. In experiment [19], the growth is 42.5%.
Take `O=C(CSc1nc2c(n1Nc1ccccc1)-c1ccccc1SC2)Nc1nccs1`: the growth is 91.2% in experiment [1]; 93.6% in experiment [2]; 99.7% in [3]; 101% in experiment [4]; 99.4% in [5]; 95.2% in experiment [6]. Further, the growth in experiment [7] is 96.6%; in experiment [8] it was 96.8%; in experiment [9], 121%; in experiment [10], 105%; in [11], 84.8%; in experiment [12], 101%. For the same molecule, the growth in experiment [13] was 88.7%; in experiment [14] it was 102%; in [15], 96.2%; in [16], 122%; in experiment [17], 97.2%; in [18], 108%. Also, the growth in experiment [19] was 102%.
`COc1ccc(C2c3cccn3-c3ccccc3N2C(C)=O)cc1` (configuration not stated): the growth in experiment [1] is 99.3%; in experiment [2], 97.3%; in experiment [3] it was 82.6%; in experiment [4] it was 88.8%; in experiment [5] it was 97.4%; in experiment [6] it was 122%. Besides, the growth in [7] was 110%; in [8], 106%; in [9] it was 100%; in experiment [10], 108%; in [11] it was 42%; in [12], 93%. For the same molecule, the growth in experiment [13] was 103%; in experiment [14] it was 99.2%; in experiment [15], 95.8%; in experiment [16], 98.7%; in [17], 108%; in experiment [18] it was 109%. Moreover, the growth in experiment [19] was 96.2%.
As for `Cc1ccc(Nc2cc(Cl)c([N+](=O)[O-])cc2[N+](=O)[O-])cc1`, the growth in [1] is 63.8%; in experiment [2], 25.9%; in [3] it was 86.7%; in experiment [4] it was 62.8%; in experiment [5] it was 52.7%; in experiment [6] it was -41.7% (active). Further, the growth in experiment [7] is 76.7%; in experiment [8], 23.5%; in [9], -31.2% (active); in experiment [10] it was 46.7%; in [11] it was 13.3%; in experiment [12], 70.4%. Also, the growth in [13] is 18.3%; in experiment [14], -41.2% (active); in [15] it was 27.7%; in [16], 99.4%; in experiment [17], 21.7%; in experiment [18], 73.6%. In addition, the growth in experiment [19] was 34.7%.
